Measurements from PubChem BioAssay (Tox21).
Unmarked numbers belong to inactive results. Records with an inconclusive call do not appear. Where a call stands in place of a potency, no number is given. Activity calls are given as the source filed them. Unless noted, calls follow the shape of the dose curve; as a rule, active = well fitted curve in the direction sought with a large enough effect in the repeat runs; inconclusive = weak or mixed curves; inactive = no such curve, though single readings can be large; an effect the other way counts as inactive or inconclusive.

How the values were obtained:
[1] = qHTS assay to identify small molecule antagonists of the estrogen related receptor (ERR) signaling pathway from Tox21 library - cell viability counter screen (AID 1224834); also: nearly all actives have a fitted effect of over 30% in size; also: potency is read from the fitted curve at half-maximal effect
Procedure, shortened: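 Multiplexed viability counter screen in ERR cells: 17.5 h compound exposure at 37 C, CellTiter-Fluor added, 30 min at 37 C/5% CO2, fluorescence read.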

[2] = target: Luciferin 4-monooxygenase (Photinus pyralis) (UniProt P08659); assay: qHTS assay to identify small molecule inhibitors of firefly luciferase (AID 1224835); also: nearly all actives have a fitted effect of over 25% in size
Luciferin 4-monooxygenase (Photinus pyralis), sequence (P08659 whole entry, looked up): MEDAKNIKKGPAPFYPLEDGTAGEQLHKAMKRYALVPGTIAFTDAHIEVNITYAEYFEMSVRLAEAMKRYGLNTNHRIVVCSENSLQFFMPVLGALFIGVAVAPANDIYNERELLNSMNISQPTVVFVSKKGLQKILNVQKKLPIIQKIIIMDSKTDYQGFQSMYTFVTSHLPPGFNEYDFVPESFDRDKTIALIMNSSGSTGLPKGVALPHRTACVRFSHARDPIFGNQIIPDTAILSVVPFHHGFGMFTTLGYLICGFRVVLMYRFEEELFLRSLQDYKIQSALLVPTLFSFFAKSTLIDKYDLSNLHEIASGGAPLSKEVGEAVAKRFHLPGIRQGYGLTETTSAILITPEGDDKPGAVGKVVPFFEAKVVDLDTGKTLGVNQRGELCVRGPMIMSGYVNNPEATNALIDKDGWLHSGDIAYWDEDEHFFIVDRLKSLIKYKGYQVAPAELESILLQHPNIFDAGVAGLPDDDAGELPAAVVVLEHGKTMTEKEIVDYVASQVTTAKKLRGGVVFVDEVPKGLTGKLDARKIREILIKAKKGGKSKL
Procedure, shortened: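 Quantitative HTS format; KM concentrations of both substrates. Purified P. pyralis FLuc activity quantified from luminescence images.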

[3] = qHTS assay to identify small molecule antagonists of the constitutive androstane receptor (CAR) signaling pathway - cell viability counter screen (AID 1224837); also: nearly all actives have a fitted effect of over 45% in size; also: potency is read from the fitted curve at half-maximal effect
Procedure, shortened: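 Read-out: CellTiter-Fluor fluorescence after 23 hr at 37 C/5% CO2. Cells: HepG2 double-stable for hCAR and CYP2B6-2.2kb. Compounds tested at 15 concentrations in the presence of CITCO, final concentration 50 nM.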

[4] = target: Nuclear receptor subfamily 1 group I member 3 (Homo sapiens) (UniProt Q14994); assay: qHTS assay to identify small molecule antagonists of the constitutive androstane receptor (CAR) signaling pathway (AID 1224838);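 also: HepG2 cells stably expressing hCAR with CYP2B6 luciferase reporter stimulated by CITCO; nearly all actives have a fitted effect of over 40% in size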
Nuclear receptor subfamily 1 group I member 3 (Homo sapiens), sequence (Q14994 whole entry, looked up): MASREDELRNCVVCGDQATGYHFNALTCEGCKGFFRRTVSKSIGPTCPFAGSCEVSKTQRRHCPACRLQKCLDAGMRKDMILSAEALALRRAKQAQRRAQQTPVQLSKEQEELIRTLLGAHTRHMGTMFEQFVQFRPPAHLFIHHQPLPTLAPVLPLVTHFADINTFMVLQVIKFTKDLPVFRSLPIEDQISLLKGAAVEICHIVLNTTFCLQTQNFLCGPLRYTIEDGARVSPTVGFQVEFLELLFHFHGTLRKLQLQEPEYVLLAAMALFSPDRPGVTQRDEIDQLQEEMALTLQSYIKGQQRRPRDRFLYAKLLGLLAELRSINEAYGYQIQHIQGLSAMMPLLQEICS
Procedure, shortened: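 Read-out: ONE-Glo luciferase luminescence after 30 min at room temperature. HepG2-CYP2B6-hCAR double-stable cells, compounds in 15-point titration plus 50 nM CITCO final, 24 h at 37 C/5% CO2.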

[5] = target: Nuclear receptor subfamily 1 group I member 3 (Homo sapiens) (UniProt Q14994); assay: qHTS assay to identify small molecule agonists of the constitutive androstane receptor (CAR) signaling pathway (AID 1224839); also: nearly all actives have a fitted effect of over 15% in size; also: potency is read from the fitted curve at half-maximal effect;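 as to activation: HepG2 cells stably carrying human CAR and a CYP2B6 luciferase reporter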
Procedure, shortened: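 Cells were plated and incubated 4 hrs, then dosed with compounds at 15 concentrations. PK11195 was added to 0.75 uM final. After 24 hrs at 37 C, luciferase luminescence was measured.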

[6] = qHTS assay to identify small molecule antagonists of the estrogen related receptor signaling pathway with the pleiotropic PPARgamma coactivator (PGC) from Tox21 10K library - cell viability counter screen (AID 1224840; active = well fitted cell-killing curve with a large enough effect in the repeat runs, not every such curve was filed as active; also: nearly all actives have a fitted effect of over 40% in size; also: potency is read from the fitted curve at half-maximal effect)
Procedure, shortened: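 Fluorescence read-out of CellTiter-Fluor viability reagent, added after cells had been exposed to compound in DMSO for 17.5 h at 37 C; 30 min development at 37 C/5% CO2. Cells: PGC/ERR line, 2,000/well.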

[7] = qHTS assay to identify small molecule antagonists of the estrogen related receptor signaling pathway with the pleiotropic PPARgamma coactivator (PGC) from Tox21 10K library (AID 1224841; call rule not given here; also: actives are mostly falling curves and most rising ones were filed inactive; nearly all actives have a fitted effect of over 50% in size; also: potency is read from the fitted curve at half-maximal effect)
Procedure, shortened: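 Luminescence read-out (One-Glo luciferase reagent, 30 min at room temperature) from PGC/ERR cells exposed to DMSO-dissolved test compounds for 18 h at 37 C; cells, 2,000 per well, had been preincubated 6 h before compound transfer.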

[8] = qHTS assay to identify small molecule agonists of the estrogen related receptor signaling pathway with the pleiotropic PPARgamma coactivator (PGC) from Tox21 10K library (AID 1224842); also: nearly all actives have a fitted effect of over 15% in size
Procedure, shortened: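 PGC/ERR reporter cells (NTP line) were seeded 2,000 per well, rested 6 h at 37 C/5% CO2, then pin-dosed with compounds in DMSO for 18 h at 37 C; luciferase read by One-Glo luminescence after 30 min at room temperature.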

[9] = target: Thyrotropin receptor (Homo sapiens) (UniProt P16473); assay: qHTS assay to identify small molecule agonists of the thyroid stimulating hormone receptor (TSHR) signaling pathway (AID 1224843; calls by dose curve; also: nearly all actives have a fitted effect of over 45% in size; also: potency is read from the fitted curve at half-maximal effect)
Thyrotropin receptor (Homo sapiens), sequence (P16473 whole entry, looked up): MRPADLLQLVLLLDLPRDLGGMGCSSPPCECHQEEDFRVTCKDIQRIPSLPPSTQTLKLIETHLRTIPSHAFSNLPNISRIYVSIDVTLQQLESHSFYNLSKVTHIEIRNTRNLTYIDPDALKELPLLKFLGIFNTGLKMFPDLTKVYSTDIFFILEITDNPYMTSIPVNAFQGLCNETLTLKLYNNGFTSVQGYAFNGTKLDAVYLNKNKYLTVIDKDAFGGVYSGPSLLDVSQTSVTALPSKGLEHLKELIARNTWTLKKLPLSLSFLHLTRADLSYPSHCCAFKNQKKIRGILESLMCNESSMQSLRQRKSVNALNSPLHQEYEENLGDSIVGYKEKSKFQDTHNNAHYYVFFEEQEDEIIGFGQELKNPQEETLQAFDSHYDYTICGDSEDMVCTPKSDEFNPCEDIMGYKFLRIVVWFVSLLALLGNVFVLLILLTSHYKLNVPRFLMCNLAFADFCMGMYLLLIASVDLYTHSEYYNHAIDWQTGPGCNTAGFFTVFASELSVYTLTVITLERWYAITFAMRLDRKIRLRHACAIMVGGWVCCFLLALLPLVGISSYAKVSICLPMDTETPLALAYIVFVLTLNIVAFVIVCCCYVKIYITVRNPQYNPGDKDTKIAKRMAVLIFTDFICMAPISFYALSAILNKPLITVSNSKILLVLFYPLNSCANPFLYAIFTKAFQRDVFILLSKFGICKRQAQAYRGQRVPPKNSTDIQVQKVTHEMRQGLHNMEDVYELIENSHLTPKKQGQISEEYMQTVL
Procedure, shortened: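 Using 15 concentrations per compound in triplicate, cAMP production was monitored in TSHR-HEK293 cells after 30 min compound incubation at RT; HTRF reagents followed, with fluorescence intensity recorded after 1 h.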

[10] = qHTS assay to identify small molecule agonists of the hypoxia (HIF-1) signaling pathway - cell viability counter screen (AID 1224844; calls by dose curve; also: nearly all actives have a fitted effect of over 50% in size)
Procedure, shortened: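 CellTiter-Glo luminescence read-out, 30 min RT, taken in the same wells as the beta-lactamase HRE reporter assay; HRE-bla ME-180 cells, 0.5% dialyzed FBS, 17 hr compound treatment at 37C, 5% CO2.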

[11] = qHTS assay to identify small molecule agonists of H2AX (AID 1224845; active = well fitted activation curve with a large enough effect in the signal ratio in the repeat runs, not every such curve was filed as active; the % refers to the signal ratio)
Procedure, shortened: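 Wild-type CHO-K1 cells plated overnight, then exposed 3 hr at 37C to compounds at 15 concentrations (0.76% DMSO). Lysed, then HTRF anti-pH2AX(S139)-cryptate/anti-H2AX-d2 detection after 24 hr at room temperature; emissions 665 and 620 nm.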

[12] = qHTS assay to identify small molecule agonists of H2AX - cell viability counter screen (AID 1224847; calls by dose curve; also: nearly all actives have a fitted effect of over 30% in size; also: potency is read from the fitted curve at half-maximal effect)
Procedure, shortened: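 Cytotoxicity counter screen in wild-type CHO-K1 cells: a 3 hr compound treatment at 37C across 15 concentrations, followed by CellTiter-Glo luminescence to gauge viable cells.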

[13] = qHTS assay to identify small molecule antagonists of the estrogen related receptor (ERR) signaling pathway from Tox21 library (AID 1224848); also: nearly all actives have a fitted effect of over 50% in size; also: potency is read from the fitted curve at half-maximal effect
Procedure, shortened: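 Tox21 10K compounds in DMSO tested for ERR pathway antagonism in NTP's ERR cell line; 18 h, 37 C exposure; ONE-Glo luminescence.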

[14] = qHTS assay to identify small molecule agonists of the estrogen related receptor (ERR) signaling pathway from Tox21 library (AID 1224849; calls by dose curve; also: nearly all actives have a fitted effect of over 15% in size); conditions: ERR reporter cell line, ONE-Glo luciferase, 18 h; at 92.4 µM (top of the series) unless noted
Procedure, shortened: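 Luminescence readout (ONE-Glo, 30 min RT) after 18 h compound exposure at 37 C of NTP-supplied ERR reporter cells; cells were plated 6 h before compound addition by pin tool.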

[15] = qHTS RealTime-Glo MT Cell Viability Assay in HepG2 cells - 24 hour (AID 1224867); also: nearly all actives have a fitted effect of over 50% in size
Procedure, shortened: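 Real-time, nonlytic viability: 600 HepG2 cells/well mixed with NanoLuc enzyme plus prosubstrate; 5 h settle, compound (DMSO) added by pintool; luminescence monitored over 40 h at 37 C.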

[16] = qHTS RealTime-Glo MT Cell Viability Assay in HEK293 cells - 32 hour (AID 1224868); also: nearly all actives have a fitted effect of over 50% in size; also: potency is read from the fitted curve at half-maximal effect
Procedure, shortened: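 Cells + reagent dispensed (600 cells/well, HEK293) → 5 h at 37 C/5% CO2 → 23 nL compound in DMSO pinned → 40 h at 37 C → luminescence read at 0, 8, 16, 24, 32, 40 h.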

[17] = A CellTox Green Cytotoxicity Assay to monitor cytotoxicity in HEK293 cells - 0 hour (AID 1224869); also: nearly all actives have a fitted effect of over 50% in size
Procedure, shortened: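 Read-out: fluorescence of a cell-impermeant cyanine dye staining DNA of dead cells, proportional to cytotoxicity. HEK293, 600 cells/well with reagent, compound (23 nL DMSO) added after 5 h; reads at 0, 8, 16, 24, 32, 40 h.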

[18] = qHTS RealTime-Glo MT Cell Viability Assay in HepG2 cells - 40 hour (AID 1224870); also: nearly all actives have a fitted effect of over 50% in size
Procedure, shortened: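 HepG2 cells mixed with RealTime-Glo MT reagents (NanoLuc plus cell-permeant prosubstrate) were seeded at 600 cells/well, incubated 5 h at 37 C/5% CO2, then pinned with compounds in DMSO; nonlytic luminescence tracked viability during 40 h treatment.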

[19] = qHTS assay to identify small molecule agonists of the constitutive androstane receptor (CAR) signaling pathway - cell viability counter screen (AID 1224836); also: nearly all actives have a fitted effect of over 45% in size
Procedure, shortened: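 Cells were seeded and incubated 4 hrs. Compounds were added across 15 concentrations together with PK11195 at 0.75 uM final. Plates were incubated 23 hrs at 37 C. CellTiter-Fluor was added and fluorescence measured.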

[20] = qHTS assay to identify small molecule agonists of the hypoxia (HIF-1) signaling pathway (AID 1224846; active = well fitted activation curve with a large enough effect in the signal ratio in the repeat runs, not every such curve was filed as active; the % refers to the signal ratio)
Procedure, shortened: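 Beta-lactamase FRET read-out (CCF4-AM substrate) from ME-180 cells carrying an HRE-driven bla reporter, after 17 hrs compound exposure at 37C/5% CO2. Cells were seeded at 2,000 per well in 0.5% dialyzed FBS medium and preincubated 5 hrs.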

Compound	Potency [1]	Potency [2]	Potency [3]	Potency [4]	Potency [5]	Potency [6]	Potency [7]	Potency [8]	Potency [9]	Potency [10]	Potency [11]	Potency [12]	Potency [13]	activity change, positive = activation [14]	Potency [15]	Potency [16]	Potency [17]	Potency [18]	Potency [19]	outcome [20]
C=C(C#N)CCC#N	inactive	inactive	inactive	inactive	inactive	inactive	inactive	inactive	inactive	inactive	inactive	inactive	inactive	0.822%	inactive	inactive	inactive	inactive	–	–
CCOC(=O)[C@]1(c2ccccc2)Oc2ccccc2[C@@H]1N	inactive	inactive	–	–	–	inactive	–	–	–	inactive	inactive	–	–	–	inactive	–	inactive	inactive	–	–
CCOS(C)(=O)=O	inactive	inactive	inactive	–	–	–	–	–	–	inactive	inactive	inactive	–	–	inactive	inactive	inactive	inactive	inactive	inactive
CCCCC(O)(Cn1cncn1)c1ccc(Cl)cc1Cl (centres undefined)	54.4 µM (active)	inactive	61.1 µM (active)	inactive	–	54.4 µM (active)	48.5 µM (active)	inactive	–	–	inactive	113 µM (active)	38.5 µM (active)	–	–	38.9 µM (active)	inactive	–	–	inactive
ClCC(Br)CBr (centres undefined)	inactive	inactive	inactive	–	–	–	–	–	inactive	inactive	inactive	–	–	–	inactive	inactive	inactive	inactive	inactive	inactive
COC(N)=O	inactive	inactive	inactive	inactive	inactive	–	–	–	–	–	inactive	inactive	–	–	inactive	inactive	inactive	inactive	–	–
CCc1ccc(C(=O)NN(C(=O)c2cc(C)cc(C)c2)C(C)(C)C)cc1	8.63 µM (active)	inactive	–	inactive	–	inactive	30.6 µM (active)	inactive	15.4 µM (active)	inactive	inactive	–	30.6 µM (active)	-56.4%	inactive	inactive	inactive	inactive	–	inactive
CCOC(=O)CBr	inactive	inactive	inactive	inactive	inactive	inactive	–	–	inactive	inactive	inactive	inactive	–	–	inactive	–	inactive	inactive	–	–
COC1=CC(=O)O[C@@H](CCc2ccccc2)C1	inactive	–	inactive	inactive	56.7 µM (active)	inactive	inactive	inactive	–	–	inactive	inactive	–	-29.7%	inactive	inactive	inactive	inactive	inactive	inactive
